Broadly, the AC50 is the concentration at which the activity in the assay is half-maximal.

Values joined by “and” are separate entries in the source; they are usually repeats but may differ in a detail not shown here. Identical values can stand only once. The campaign covered roughly 16,000 compounds. About 5,800 (36%) were called active. Inconclusive results (about 23%) are left out. The list shows a part of the results. Unmarked numbers belong to inactive results. Calls come from the whole dose curve; as a rule, active = well fitted curve in the direction sought with a large enough effect; inconclusive = small, poorly fitted or top-dose-only effect, or effect the other way; inactive = no such curve, though single readings can be large or run the other way.
% is set by controls: 0 for no effect and ±100 for the full control effect.

The target of this experiment is Cytochrome P450 2C19 (Homo sapiens) (UniProt P33261). Kind of experiment: Cytochrome panel assay with activity outcomes. Particulars: recombinant CYP, pro-luciferin dealkylation, luminescence, p450-cyp2c19; series mostly up to 57.1 µM; activity, negative = inhibition: at the top concentration.
Chain of Cytochrome P450 2C19 (Homo sapiens) (P33261 whole entry, looked up): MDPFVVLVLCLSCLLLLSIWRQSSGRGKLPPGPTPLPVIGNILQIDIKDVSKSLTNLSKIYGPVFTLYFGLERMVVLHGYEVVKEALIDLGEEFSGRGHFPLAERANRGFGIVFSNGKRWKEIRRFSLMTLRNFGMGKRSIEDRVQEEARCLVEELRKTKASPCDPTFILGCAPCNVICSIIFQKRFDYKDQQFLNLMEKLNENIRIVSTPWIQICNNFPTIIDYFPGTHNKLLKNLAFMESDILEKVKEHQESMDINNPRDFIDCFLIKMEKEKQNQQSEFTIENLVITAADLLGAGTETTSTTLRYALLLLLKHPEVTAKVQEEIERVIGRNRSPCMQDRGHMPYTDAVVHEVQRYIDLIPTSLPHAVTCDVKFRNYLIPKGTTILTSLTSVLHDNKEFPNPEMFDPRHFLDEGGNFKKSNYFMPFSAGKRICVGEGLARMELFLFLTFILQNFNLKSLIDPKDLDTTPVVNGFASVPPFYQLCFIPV
Take `COc1ncc2nc(-c3cc(F)cc(F)c3)c(=O)n(C3CC3)c2n1`: the “activity, negative = inhibition” value was -20.5%.

With `C/C(=N/NC(=O)c1cccs1)c1ccc(NC(=O)COc2ccc(Cl)cc2Cl)cc1`, the AC50 was 14.1 µM (active).

As to `Cc1ccc(C(OC(=O)c2ccco2)C(=O)NC2CCCCC2)cc1` (stereo not drawn), the AC50 was 17.8 µM (active).

Consider `CCOC(=O)C1CCCN(S(=O)(=O)c2ccccc2)C1` (stereo not drawn), for which the AC50 is 4.47 µM (active).

Consider `N=C(N)N1CCc2ccccc2C1`, for which the “activity, negative = inhibition” value is 20.8% [at 25.6 µM].

Take `Cc1noc(C)c1C(=O)N1CCC2(CCN(Cc3ccccc3)CC2)CC1`: the “activity, negative = inhibition” value was -2.84%.

On to `CN(CC(=O)Nc1cccc2c1CCCC2)S(=O)(=O)c1ccc(Br)cc1`, for which the half-maximal activity concentration (AC50) is 5.01 µM (active).

`Cc1noc(C)c1C(=O)N1CCC2(CC1)CN(c1ccccc1)C2`: the “activity, negative = inhibition” value is -34.5%.

In the case of `CCN(CCO)C[C@H]1CCC[C@H]2CCCC[C@@H]21`, the activity, negative = inhibition is 12.1% [at 11.4 µM].

On to `Cc1ccc(-c2csc(NC(=S)NC(=O)/C=C/c3ccco3)n2)cc1`, for which the “activity, negative = inhibition” value was -28.8%.

Turning to `C[C@@H](c1ccccc1)N1C(=O)[C@@H]2[C@H]3C(=CC[C@H]2C1=O)C(=O)[C@H]1O[C@H]1[C@H]3O`, the activity, negative = inhibition was 18.8% [at 11.4 µM].

`CCCC[C@@H]1C[C@H]1C(NC(=O)c1ccc(-c2ccccc2)cc1)c1ccc(-c2ccccc2)cc1` (stereo partly drawn): the “activity, negative = inhibition” value was 31.1%.

For `Cc1nn(-c2ccccc2)c(Cl)c1/C=N/NC(=O)c1ccco1`, the AC50 was 15.8 µM (active).

As to `CCCN1C(=O)C2(/C(=C(\O)c3ccc4c(c3)OCCO4)C(=O)C(=O)N2CCCOC)c2ccccc21` (stereo not drawn), the “activity, negative = inhibition” value was -16.7%.

In the case of `COC(=O)Cn1cnc(=O)c(C#N)c1/C=C/N(C)C`, the “activity, negative = inhibition” value is -16.4%.

In the case of `COC(=O)c1cc2c(ccn2-c2ccc(F)cc2)n1CC(C)C`, the concentration at half-maximal activity (AC50) is 3.16 µM (active).

Turning to `COCCn1c(=O)c(C)nc2cnc(Nc3cccc(OC)c3)nc21`, the “activity, negative = inhibition” value was -5.79%.

Take `CC(=O)OCC(=O)[C@@]1(O)[C@H](C)C[C@@H]2[C@H]3CCC4=CC(=O)C=C[C@]4(C)[C@]3(F)[C@@H](O)C[C@@]21C`: the “activity, negative = inhibition” value was -2.08% [at 25.6 µM].

As to `CCN(c1ccc(NC(=O)COC(=O)c2ccc3ccccc3n2)cc1)C(C)C`, the half-maximal activity concentration (AC50) was 4.47 µM (active).

For the compound `CO[C@@H]1COC(=O)[C@H](C)NC(=O)[C@@H](C)COC(=O)CCC[C@H]1C`, the activity, negative = inhibition is 15.2% [at 11.4 µM].

Turning to `O=C(CCc1nc(-c2ccccc2)no1)NCCc1ccccc1`, the AC50 is 5.01 µM (active).

On to `CC(O)CN(CCC(N)=O)CCC(N)=O` (stereo not drawn), for which the “activity, negative = inhibition” value was -1.48%.

With `CCOc1ccc2c(c1)nc(SCC(=O)c1ccc(Br)s1)n2C`, the AC50 was 0.708 µM (active).

On to `O=C(O)/C=C\c1ccc(O)c(O)c1`, for which the “activity, negative = inhibition” value is 25.2% [at 25.6 µM].

In the case of `C=CCOC(=O)C1=C(C)NC(SCC(=O)OCC)=C(C#N)C1c1ccc(C)cc1` (stereo not drawn), the AC50 is 2.82 µM (active).

Turning to `CCOc1cc(-c2noc(N)c2C#N)cc(OCC)c1OCC`, the AC50 is 15.8 µM (active).

As to `C#CCCCO/N=C1/C[C@@H](O)[C@@H](O)[C@@H]2[C@@H]3C(=O)N(C4CCCCC4)C(=O)[C@H]3CC[C@@H]12`, the activity, negative = inhibition is -32.2% [at 11.4 µM].

Consider `O=C(/C=C\c1ccc(O)c(O)c1)O[C@@H](Cc1ccc(O)c(O)c1)C(=O)O`, for which the “activity, negative = inhibition” value was -39.4%.

Turning to `C=CCSc1nc(NC)c2sccc2n1`, the AC50 was 14.1 µM (active).

With `C[C@@]1(C(NC(=O)Cc2ccccc2)c2ccc(-c3ccccc3)cc2)C[C@H]1C1CCCCC1` (stereo partly drawn), the “activity, negative = inhibition” value is 2.32%.

For the compound `CCOc1c2ccc(C(=O)NCc3ccc4c(c3)OCO4)cc2nn1CC`, the AC50 was 31.6 µM (active).

As for `Nc1ccc(Sc2cnn(-c3ccccc3)c(=O)c2Cl)cc1`, the AC50 was 0.1 µM (active).

Regarding `CCc1cc2c(nc1CC)CCN(CC/C(C)=N/O[C@@H]1O[C@H](COC(C)=O)[C@H](OC(C)=O)[C@H](OC(C)=O)[C@H]1OC(C)=O)C2`, the activity, negative = inhibition is 6.45% [at 11.4 µM].

`Cc1ccc(Cc2cnc(NC(=O)c3cccs3)s2)cc1`: the AC50 is 8.91 µM (active).

Take `C#C[C@]1(O)CC[C@@H]2[C@H]3CCC4=CCCC[C@@H]4[C@@H]3CC[C@@]21C`: the AC50 was 3.98 µM (active).

`CCNc1ncc2nc(-c3ccc(Cl)cc3)c(=O)n(C[C@H]3CCCO3)c2n1`: the “activity, negative = inhibition” value is 9.08%.

In the case of `CCn1c(=O)cc(SCC(=O)N2CCN(C(=O)c3ccco3)CC2)c2ccccc21`, the “activity, negative = inhibition” value is -35%.

Consider `O=C(CCC(=O)c1cccs1)OCC(=O)N1CCN(C(=O)c2ccco2)CC1`, for which the “activity, negative = inhibition” value was -14.3%.

Regarding `O=C(Nc1cc(C(F)(F)F)ccc1-n1cncn1)c1ccc(Br)cc1`, the concentration at half-maximal activity (AC50) was 2.24 µM (active).

In the case of `Nc1ncnc2c1nc(Br)n2[C@@H]1O[C@H]2COP(=O)(O)O[C@@H]2[C@H]1O`, the AC50 result is “inactive”.

For `CC(=O)N1CC(=O)N(OCc2ccccc2)C1c1ccc(Cl)cc1Cl` (stereo not drawn), the AC50 was 3.16 µM (active).

On to `Cc1nn(C(=O)c2ccco2)c(C)c1Sc1ccccc1`, for which the AC50 was 6.31 µM (active).

For `CCN1C(=O)[C@@H]2[C@H]3C(=CC[C@@H]2C1=O)C1(OCCCO1)[C@H]1O[C@@H]1[C@H]3O`, the AC50 was 1.58 µM (active).

Consider `Cc1cc(C)n(C(=O)CCCCCCCCC(=O)n2nc(C)cc2C)n1`, for which the AC50 was 3.55 µM (active).

Consider `Cn1c(CC(=O)Nc2ccc(Cl)c(Cl)c2)nnc1SCC(=O)N1CCN(c2ccccc2)CC1`, for which the AC50 is 14.1 µM (active).

For the compound `Cc1cc(Cl)ccc1OCCCC(=O)N1CCN(C)CC1`, the AC50 is 5.62 µM (active).

As to `Nc1[nH]c(=O)nc2c1ncn2[C@H]1O[C@@H](CO)[C@@H](O)[C@@H]1O`, the activity, negative = inhibition is 25.3% [at 11.4 µM].

On to `Cc1cnc(CNc2ncnc3ccc(-c4ccc(N(C)C)cc4)cc23)cn1`, for which the AC50 is 15.8 µM (active).

As to `Cc1nc2ccccc2c(=O)n1NC(=O)c1ccccc1Cl`, the AC50 is 20 µM (active).

For `O=C(Nc1cccc(-c2nc3ncccc3o2)c1)c1sc2cc(Cl)ccc2c1Cl`, the “activity, negative = inhibition” value is 1.04%.

As to `CCN1C(=O)[C@H]2[C@@H]3[C@H](O)[C@H](O)CC(=O)[C@H]3CC[C@H]2C1=O`, the activity, negative = inhibition is -13.9% [at 11.4 µM] and -20% [at 11.4 µM].

As to `N#Cc1c(-c2ccccc2)ccnc1Oc1ccccc1`, the AC50 is 1.58 µM (active).

As for `COc1ccccc1CNc1ncnc2ccc(-c3ccc(N(C)C)cc3)cc12`, the AC50 is 10 µM (active).

`CCCN1C(=O)/C(=C/c2ccc(C)s2)SC1=Nc1ccc(OC)cc1`: the AC50 is 11.2 µM (active).

Turning to `CSCC[C@@H]1NC(=O)C/C=C\[C@@H](C)COC(=O)[C@H](C)COC1=O`, the activity, negative = inhibition was -10.8% [at 11.4 µM].

`C[C@@H](C(=O)Cc1ccc2ccccc2c1)[C@@H]1C[C@@]1(C)[C@@H](NP(=O)(c1ccccc1)c1ccccc1)c1ccccc1`: the “activity, negative = inhibition” value is -26.1%.

`COc1ccccc1-c1cncnc1NCCc1cnc[nH]1`: the concentration at half-maximal activity (AC50) was 0.0794 µM (active).

As to `COc1ccc(CNc2ncnc3ccc(-c4ccccc4CN(C)C)cc23)c(OC)c1`, the concentration at half-maximal activity (AC50) was 15.8 µM (active).

The values above are taken from PubChem BioAssay AID1851 (National Center for Advancing Translational Sciences (NCATS), 2009).
